Reference: PubChem BioAssay (NCATS)
Results filed as inconclusive are left out. The source made the active and inactive calls. Calls follow the shape of the dose curve; as a rule, active = well fitted curve in either direction with a large enough effect (not every such curve was filed as active); inconclusive = small, poorly fitted or top-dose-only effect, or another doubt; inactive = flat fitted curve, though single readings scatter.

Target: Mitogen-activated protein kinase 10 (Mus musculus) (UniProt Q61831)
Test: JNK3 AlphaScreen Assay (AID 530);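 also: kinase came from lysate of stimulated human HepG2 cells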
Conditions: JNK3 lysate, c-Jun phosphorylation; series mostly up to 57.1 µM
How it was run: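 Biotinylated GST-cJun(1-79) served as substrate for JNK3 in HepG2 lysates stimulated with IL-1beta and TNF-alpha. ATP was 10 uM final, pH 7.6. Ser73 phosphorylation was quantified by AlphaScreen (680 nm excitation).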

Potency, inactive:
Cc1nc2cnc(Oc3cccc(Cl)c3)nc2n(C2CC2)c1=O, CNc1ncncc1-c1ccccc1C(F)(F)F, CC(=O)NCCNc1nc(-c2ccc(C(=O)N(C)C)cc2)nc2ccccc12, COc1ccc(CNc2ccnc(-c3ccc(C(=O)N(C)C)cc3)n2)c(OC)c1, Clc1ccccc1-c1cc(NCCN2CCOCC2)ncn1, COc1ccc(CNc2cc(-c3cccnc3)ncn2)c(OC)c1, CCNc1ncc2nc(-c3ccc(OC)cc3)c(=O)n(CCC#N)c2n1, FC(F)(F)c1ccccc1-c1cncnc1NCc1cccnc1, COc1ncc2nc(-c3cn(C)c4ccccc34)c(=O)n(C)c2n1, CN(C)C(=O)c1ccc(-c2cncnc2NCc2ccccc2)cc1, COc1ccc(-n2c(=O)c(CCc3ccccc3)nc3cncnc32)cc1, Cc1nc2cnc(N(C)C)nc2n(-c2ccccc2)c1=O, COc1ccccc1CNc1ncncc1-c1ccc(C(=O)N(C)C)cc1, COc1ccc(CNc2ncncc2-c2ccccc2C(F)(F)F)c(OC)c1, COCCn1c(=O)c(-c2cccc(C#N)c2)nc2cnc(N3CCOCC3)nc21, CNc1ncncc1-c1ccccc1C, O=c1cnc2cnc(Oc3ccccc3)nc2n1C1CC1, COCCn1c(=O)c(-c2cccc(C#N)c2)nc2cnc(Oc3ccc(OC)cc3)nc21, O=c1c(-c2ccccc2)nc2cncnc2n1-c1ccccc1, CN(C)C(=O)c1ccc(-c2nccc(N(C)Cc3ccco3)n2)cc1, COc1c(O)cc2oc3cc(O)c(CC=C(C)C)c(O)c3c(=O)c2c1CC=C(C)C, CS(=O)(=O)Nc1cccc(-c2cc(NCc3cccs3)ncn2)c1, COc1ccc(-c2nc3cnc(OC)nc3n(C)c2=O)cc1, c1ccc(CNc2ncncc2-c2cccnc2)cc1, CN(C)c1ncc2nc(-c3cccs3)c(=O)n(-c3ccccc3)c2n1, Cn1c(=O)c(-c2ccc(Cl)cc2)nc2cnc(OCc3ccccc3)nc21, COc1cccc(Cn2c(=O)c(-c3ccc(Cl)cc3)nc3cnc(N4CCN(C)CC4)nc32)c1, COc1cccc(Cn2c(=O)c(CCc3ccccc3)nc3cncnc32)c1, Cn1c(=O)c(-c2ccccc2)nc2cnc(Nc3ccccc3)nc21, COc1ncc2ncc(=O)n(C3CC3)c2n1, Cc1cnc(CNc2cc(-c3ccccc3C(F)(F)F)ncn2)cn1, CN(C)C(=O)c1ccc(-c2cncnc2NCc2cccnc2)cc1, COc1ncc2nc(-c3ccc(F)cc3)c(=O)n(CCc3ccccc3)c2n1, N#Cc1cccc(-c2nccc(-n3ccnc3)n2)c1, O=c1c(-c2ccccc2)nc2cnc(Oc3cccc(Cl)c3)nc2n1C1CC1, CNc1nc(-c2cccnc2)nc2ccccc12, Cn1cc(-c2nc3cnc(Oc4ccccc4)nc3n(Cc3cccs3)c2=O)c2ccccc21, COc1cccc(Cn2c(=O)c(-c3ccc(Cl)cc3)nc3cnc(OC)nc32)c1, c1ccc(CNc2ccnc(-c3ccc4c(c3)OCO4)n2)cc1
